Reference: PubChem BioAssay

Test: binders from COS7 lysate, DM2A8 probe, primary screen, torsin A project, cell lysate, small-molecule microarray, fluorescence 635/667 (AID 1065)
Conditions: higher = more signal, COS7 lysate expressing mutant human TOR1A

| SMILES | composite z-score |
| --- | --- |
| COc1ccc(-c2nc3c(c4c2C[C@H](C)OC4)CN(CCC(C)C)CC3)cc1 | 0.39 |
| CO[C@@H]1COC(=O)[C@@H]2CCCN2C(=O)[C@@H](C)COC(=O)[C@H](COCc2ccccc2)NC(=O)CC=C[C@H]1C | 0.32 |
| CCN1C(=O)[C@H]2[C@H]3[C@H](O)[C@H](O)CC(=NOC(C)CN4CCCCc5nc(C)c(C)cc54)[C@@H]3CC[C@H]2C1=O (stereo partly specified) | 0.532 |
| CCc1cc2c(nc1CC)CCN(CCC(C)=NO[C@@H](C)c1cc(-c3c(C)cc(C)cc3C)no1)C2 | 0.0396 |
| CO[C@H]1O[C@H](CO)[C@@H](OC(=O)Nc2ccc3c(c2)OCO3)[C@H](OC(=O)Nc2ccccc2-c2ccccc2)[C@@H]1OC(=O)Nc1ccccc1-c1ccccc1 | -0.029 |
| COC(=O)[C@@]1(Cc2ccc(F)cc2)[C@H]2c3cc(C(=O)N(C)C)n(Cc4ccc(OC)c(OC)c4)c3C[C@H]2CN1C(=O)c1ccccc1 | -0.0565 |
| CC(C)NC(=O)[C@@]1(C)c2ccccc2C(=O)N(Cc2cc(F)cc(C(F)(F)F)c2)[C@H]1c1ccc(CO)cc1 | 0.0214 |
| O=C1NC(=O)C2C1C=CC(C(O)Cc1ccccc1)N2Nc1ccccn1 (stereo unspecified) | 0.0052 |
| CC[C@@H](c1ccccc1)n1c(=O)n2n(c1=O)[C@H]1[C@H](O)[C@@H]3O[C@@H]3C(=NOCC(C)C)[C@H]1CC2 | 0.428 |
| COc1cccc([C@H]2Oc3ccc(OC)cc3C(=NO[C@H](C)c3cn([C@@H]4COC[C@H]4O)nn3)[C@@H]2O)c1 | 0.044 |
| COCCOC(=O)N1C(=O)[C@@]2(c3cc(C#CCNC(N)=O)ccc31)[C@H](c1ccc(O)cc1)N1[C@H](c3ccccc3)[C@H](c3ccccc3)OC(=O)[C@H]1[C@@H]2C(=O)N1CCCCCCC1 | 0.384 |
